Each structure is given as a SMILES string. Compounds without any hit were thinned out: in the full panel of roughly 83,000, 20% have a hit.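 In brief: 96-well plates, 48 h treatment, single concentration, percent growth endpoint.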 Unmarked numbers belong to inactive results. Calls of active or inactive are those of the source. How the source made its calls: active means growth percent below 10; inactive means the rest.

The values below come from PubChem BioAssay (NCI).

Among the test systems are HCT-15 colon; HT29 colon; SNB-75 CNS; SNB-19 CNS; U251 CNS; PC-3 prostate; SK-MEL-5 melanoma; UACC-62 melanoma; LOX IMVI melanoma; SK-MEL-28 melanoma; SK-MEL-2 melanoma; EKVX NSCLC; SN12C renal; UO-31 renal; TK-10 renal; ACHN renal; CAKI-1 renal; A498 renal; CCRF-CEM leukemia; MOLT-4 leukemia.
Common to all, as to test: NCI-60 one-dose screen, 48 h (100 = growth as untreated, 0 = no growth, -100 = all killed)
Holding throughout (settings): 10 µM unless noted

As for `NC1CCN(c2nc(Nc3cccc(C(F)(F)F)c3)c3c(=O)[nH]ccc3n2)CC1`, the growth in the assay with HCT-15 colon is -80% (active); in the assay with HT29 colon, -16.3% (active); in the assay with SNB-75 CNS, -76.8% (active); with SNB-19 CNS it was -14.3% (active); with U251 CNS, -82.1% (active); in the assay on PC-3 prostate, 19.3%. Moreover, the growth was -96.2% (active) in the assay on SK-MEL-5 melanoma; -80.4% (active) with UACC-62 melanoma; -94.2% (active) with LOX IMVI melanoma; -85.4% (active) in the assay with SK-MEL-28 melanoma; -77.6% (active) with SK-MEL-2 melanoma; 4.44% (active) in the assay on EKVX NSCLC. Moreover, the growth was -75.8% (active) in the assay on SN12C renal; -80.8% (active) in the assay on UO-31 renal; -26.9% (active) with TK-10 renal; -70% (active) in the assay on ACHN renal; -13.8% (active) with CAKI-1 renal; 93.9% in the assay with A498 renal. The growth is -18.4% (active) in the assay with CCRF-CEM leukemia and -37.9% (active) with MOLT-4 leukemia.
For `Cc1cc(=O)oc2cc(OC(=O)N3CCN(C)CC3)ccc12`, the growth is 99.4% in the assay on HCT-15 colon; 114% with HT29 colon; 73.1% in the assay on SNB-75 CNS; 100% with SNB-19 CNS; 107% in the assay with U251 CNS; 96.7% with PC-3 prostate. Further, the growth in the assay on SK-MEL-5 melanoma was 102%; in the assay with UACC-62 melanoma, 97.6%; in the assay on LOX IMVI melanoma it was 95.1%; with SK-MEL-28 melanoma, 101%; with SK-MEL-2 melanoma it was 116%; in the assay with EKVX NSCLC, 99.2%. Moreover, the growth was 97.9% in the assay on SN12C renal; 85.3% in the assay on UO-31 renal; 125% in the assay with TK-10 renal; 96.6% in the assay on ACHN renal; 89.7% in the assay with CAKI-1 renal; 105% with A498 renal. Further, the growth is 104% in the assay with CCRF-CEM leukemia and 97.7% in the assay with MOLT-4 leukemia.
Take `O=C(/C=C/c1ccc([N+](=O)[O-])o1)NNC(=O)c1cc2ccccc2cc1O`: the growth in the assay with HCT-15 colon is -62.7% (active); in the assay with HT29 colon it was 7.4% (active); in the assay on SNB-75 CNS it was 45.7%; with SNB-19 CNS, 33.5%; in the assay with U251 CNS, 17.5%; in the assay with PC-3 prostate it was 38.4%. The growth in the assay on SK-MEL-5 melanoma is -86.9% (active); in the assay with UACC-62 melanoma, -99.1% (active); with LOX IMVI melanoma, -10.5% (active); in the assay on SK-MEL-28 melanoma it was -46.1% (active); with SK-MEL-2 melanoma, -50.9% (active); with EKVX NSCLC it was 38.6%. In addition, the growth is 7.5% (active) in the assay on SN12C renal; 2.06% (active) with UO-31 renal; 19.3% with TK-10 renal; -82% (active) with ACHN renal; 22.5% in the assay with CAKI-1 renal; -51% (active) with A498 renal. Also, the growth in the assay on CCRF-CEM leukemia was 6.58% (active); in the assay with MOLT-4 leukemia, 3.05% (active).
Turning to `CCOC(=O)c1nc(Nc2ccc(C(C)=O)cc2)sc1C`, the growth in the assay on HCT-15 colon is 96.8%; in the assay with HT29 colon it was 97.5%; in the assay on SNB-75 CNS, 89.7%; in the assay on SNB-19 CNS, 95.9%; in the assay on U251 CNS it was 101%; in the assay on PC-3 prostate it was 99.5%. The growth in the assay with SK-MEL-5 melanoma was 100%; in the assay with UACC-62 melanoma, 95.1%; in the assay with LOX IMVI melanoma, 99.9%; in the assay on SK-MEL-28 melanoma, 102%; in the assay on SK-MEL-2 melanoma, 106%; with EKVX NSCLC, 97.8%. Also, the growth in the assay with SN12C renal is 104%; in the assay on UO-31 renal, 91.8%; in the assay on TK-10 renal, 97.9%; in the assay with ACHN renal it was 101%; in the assay on CAKI-1 renal, 94.7%; in the assay on A498 renal, 75.1%. The growth is 99.9% in the assay on CCRF-CEM leukemia and 97.8% in the assay on MOLT-4 leukemia.
With `COc1ccc(OC)c(/C=C2\Oc3cc(OCCN4CCC(Cc5ccccc5)CC4)ccc3C2=O)c1`, the growth was 24.3% with HCT-15 colon; 21.4% with HT29 colon; 72.6% in the assay with SNB-75 CNS; 98.8% with SNB-19 CNS; 81.2% with U251 CNS; 78% with PC-3 prostate. Moreover, the growth is 75.2% in the assay on SK-MEL-5 melanoma; 92.8% in the assay with UACC-62 melanoma; 56.1% in the assay with LOX IMVI melanoma; 89.5% with SK-MEL-28 melanoma; 105% in the assay on SK-MEL-2 melanoma; 75.6% with EKVX NSCLC. In addition, the growth was 80.8% in the assay on SN12C renal; 53.8% in the assay with UO-31 renal; 97.7% in the assay on TK-10 renal; 99.7% with ACHN renal; 61.4% in the assay on CAKI-1 renal; 88.6% with A498 renal. Moreover, the growth with CCRF-CEM leukemia is 75.6%.
Take `C=C1CC[C@H](C(C)C)[C@@H]2[C@H]1[C@H]1CC(=C)[C@@H](O)CC[C@@](C)(O)[C@@H]2O1`: the growth in the assay on HCT-15 colon was 107%; in the assay with HT29 colon, 101%; with SNB-75 CNS, 88.1%; in the assay with SNB-19 CNS, 91.5%; in the assay on U251 CNS, 106%; with PC-3 prostate it was 89.9%. Besides, the growth with SK-MEL-5 melanoma was 100%; in the assay on UACC-62 melanoma, 92.8%; in the assay with LOX IMVI melanoma it was 93.8%; in the assay on SK-MEL-28 melanoma it was 105%; in the assay on SK-MEL-2 melanoma, 80.9%; in the assay with EKVX NSCLC it was 98.1%. The growth with SN12C renal was 109%; in the assay with UO-31 renal, 82.6%; in the assay on TK-10 renal, 103%; with ACHN renal, 95.8%; in the assay with CAKI-1 renal it was 95.1%; in the assay with A498 renal, 89.3%. Also, the growth with CCRF-CEM leukemia is 94%.
As for `Cc1c(C(=O)/C=C/Nc2c(Cl)cc(S(N)(=O)=O)cc2Cl)sc2nc3ccccc3n12`, the growth in the assay on HCT-15 colon is 105%; with HT29 colon, 108%; in the assay on SNB-75 CNS, 93.6%; with SNB-19 CNS, 99.3%; with U251 CNS, 107%; in the assay with PC-3 prostate, 104%. Further, the growth is 104% with SK-MEL-5 melanoma; 101% with UACC-62 melanoma; 97.3% with LOX IMVI melanoma; 103% in the assay with SK-MEL-28 melanoma; 109% in the assay with SK-MEL-2 melanoma; 106% in the assay with EKVX NSCLC. Further, the growth in the assay with SN12C renal is 102%; in the assay with UO-31 renal it was 89.2%; in the assay on TK-10 renal it was 111%; with ACHN renal, 99%; in the assay with CAKI-1 renal it was 98.5%; in the assay with A498 renal it was 101%. In the assay on CCRF-CEM leukemia, the growth is 102%.
`CN1C(=O)N(C)C2Nn3c(s/c(=C\c4ccccc4)c3=O)=NC21` (stereo unspecified): the growth in the assay with HCT-15 colon was 93.1%; in the assay on HT29 colon, 106%; with SNB-75 CNS it was 71.4%; in the assay with SNB-19 CNS, 95.6%; in the assay on U251 CNS, 96.2%; in the assay with PC-3 prostate it was 101%. Also, the growth with SK-MEL-5 melanoma is 101%; in the assay with UACC-62 melanoma, 90.9%; with LOX IMVI melanoma, 92.6%; in the assay with SK-MEL-28 melanoma it was 105%; in the assay on SK-MEL-2 melanoma, 109%; in the assay on EKVX NSCLC, 96.5%. Also, the growth was 95.6% in the assay with SN12C renal; 81.8% with UO-31 renal; 115% in the assay on TK-10 renal; 97.8% with ACHN renal; 82.7% with CAKI-1 renal; 68% with A498 renal. Also, the growth in the assay with CCRF-CEM leukemia is 99.5%.
